Laboratory results published in the OligoGym collection.
Further: reference of the scale not given here.

These sequences were tested against SEC11C (assay: pooled miR-30 sensor sort-seq; sequence = guide strand). Conditions: shRNA.
Sequence TCATGAACTTTGATTACTCTGT has a sensor-assay potency score (higher = more potent) of 0.434. Sequence ATCTTTTTCATGAACTTTGATT has a sensor-assay potency score (higher = more potent) of -1.19. In the case of ATTATTATCTCCTTTAGTCAGA, the sensor-assay potency score (higher = more potent) is reported as -0.731. TTCAACTTTAAAAACAACTATT showed a sensor-assay potency score (higher = more potent) of -1.15. In the case of ATGAACTTTGATTACTCTGTGA, the sensor-assay potency score (higher = more potent) is reported as -0.369.

The sequences below were run against SEC22B in the same assay as above. Conditions: shRNA.
For TTTCAGGACATCTCTTTTCTTG, the sensor-assay potency score (higher = more potent) was -0.395. With TCAATGTAGAGCTTCTTGGTTT the sensor-assay potency score (higher = more potent) was -0.305. TCTAATACACATCTCTGTGAGC was tested, and the sensor-assay potency score (higher = more potent) was -0.275. TTGGATTCTAATACACATCTCT showed a sensor-assay potency score (higher = more potent) of 0.391. TTCTAATACACATCTCTGTGAG gave a sensor-assay potency score (higher = more potent) of 0.118. Work on TTTCCTGAAAATATACACCTAC yielded a sensor-assay potency score (higher = more potent) of 0.224. TAATATAATTCACTTACCCTAA showed a sensor-assay potency score (higher = more potent) of -0.417. Work on TAGCCTTTGAATCCAATGCTGA yielded a sensor-assay potency score (higher = more potent) of -0.568. Sequence TTCATTTTCAGGACATCTCTTT has a sensor-assay potency score (higher = more potent) of 0.0656. Work on TCGTTGTAACACTTCTTCGATA yielded a sensor-assay potency score (higher = more potent) of -1.15. TCGAGCACAACTGTCAATGTAG was tested, and the sensor-assay potency score (higher = more potent) was 0.24.
